Reference: ChEMBL document CHEMBL2218924, “A broad activity screen in support of a chemogenomic map for kinase signalling research and drug discovery” (Biochem J, 2013)

These compounds were tested against MAP kinase-activated protein kinase 2 (Homo sapiens) (UniProt P49137). Conditions: at 1 µM.
MAP kinase-activated protein kinase 2 (Homo sapiens), sequence (P49137 whole entry, looked up): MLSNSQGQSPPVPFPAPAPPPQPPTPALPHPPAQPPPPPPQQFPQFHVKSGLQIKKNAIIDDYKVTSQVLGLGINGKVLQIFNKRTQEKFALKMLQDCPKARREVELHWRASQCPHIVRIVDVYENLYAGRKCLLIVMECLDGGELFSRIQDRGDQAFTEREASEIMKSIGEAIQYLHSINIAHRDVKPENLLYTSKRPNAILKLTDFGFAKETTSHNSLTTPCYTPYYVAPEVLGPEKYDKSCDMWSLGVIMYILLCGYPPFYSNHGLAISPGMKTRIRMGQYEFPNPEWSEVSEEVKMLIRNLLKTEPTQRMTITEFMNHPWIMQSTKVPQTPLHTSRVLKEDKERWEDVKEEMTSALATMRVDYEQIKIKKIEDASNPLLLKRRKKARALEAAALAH

Compound | residual activity [%]
NC(=O)c1ccc2[nH]c(-c3ccc(Oc4ccc(Cl)cc4)cc3)nc2c1 | 103
Cc1nc(-c2ccccc2)c(-c2ccncc2)o1 | 95
CCOc1cc2ncnc(Nc3cccc(Br)c3)c2cc1OCC | 73
CC(C)n1cnc2/c(=N/c3cccc(Cl)c3)nc(NCCO)[nH]c21 | 91
Nc1nc(Nc2ccc(S(N)(=O)=O)cc2)nn1C(=S)Nc1c(F)cccc1F | 44
Cc1ccc(S(=O)(=O)/C=C/C#N)cc1 | 93
Ic1cccc(CSc2nnc(-c3ccncc3)o2)c1 | 77
O=C1NC(=O)c2c1c1c3ccccc3[nH]c1c1[nH]c3cc(Br)ccc3c21 | 98
O=C1NC(=O)/C(=C\c2ccc3nccnc3c2)S1 | 87
CCN(CC)CCCCN1c2ccccc2Oc2ccc(Cl)cc21 | 115
COc1cccc(-c2cc(=O)c3ccccc3o2)c1N | 99
O=C1c2ccccc2-[n+]2ccc3c([nH]c4ccccc43)c21 | 81
Oc1ccc(-c2nc(-c3ccc(F)cc3)c(-c3ccncc3)[nH]2)cc1 | 87
Cc1nc2cc3nc(-c4cccs4)cnc3cc2n1C | 104
COc1ccc(C(=O)Nc2sc3c(c2C(N)=O)CCCC3)cc1OC | 70
Cn1cc(/C=C2\C(=O)Nc3ccc(S(N)(=O)=O)cc32)c2ccccc21 | 83
Nc1ccc2ncnc(NCCc3ccc(Oc4ccccc4)cc3)c2c1 | 70
CO[C@H]1C[C@@H]2CC[C@@H](C)[C@@](O)(O2)C(=O)C(=O)N2CCCC[C@H]2C(=O)O[C@H]([C@H](C)C[C@@H]2CC[C@@H](O)[C@H](OC)C2)CC(=O)[C@H](C)/C=C(\C)[C@@H](O)[C@@H](OC)C(=O)[C@H](C)C[C@H](C)/C=C/C=C/C=C/1C | 86

Compound | residual activity [%]
CCC(=O)Nc1ccc2ncnc(Nc3cccc(Br)c3)c2c1 | 88
O=C(Nc1cccc(Nc2cc(Nc3cccc(C(F)(F)F)c3)ncn2)c1)C1CC1 | 89
O=[N+]([O-])c1ccc(-c2nc(-c3ccc(F)cc3)c(-c3ccncc3)[nH]2)cc1 | 92
O=c1c2ccccc2[nH]c(=S)n1CCN1CCC(=C(c2ccc(F)cc2)c2ccc(F)cc2)CC1 | 97
COc1cc2ncnc(Nc3ccc(NC(=O)c4ccccc4)cc3)c2cc1OC | 108
COc1ccc(OC)c2c(=S)c3ccccc3[nH]c12 | 102
O=C(O)c1ccc2c3c1cccc3c(=O)n1c3ccccc3nc21 | 86
Cn1cnc2cc3c(Nc4cccc(Br)c4)ncnc3cc21 | 108
COc1ccc(S(=O)(=O)N(CCO)c2ccccc2CN(C)C/C=C/c2ccc(Cl)cc2)cc1 | 78
CNc1cc2c(Nc3cccc(Br)c3)ncnc2cn1 | 119
COc1cc2ncnc(N3CCN(C(=O)Nc4ccc(Oc5ccccc5)cc4)CC3)c2cc1OC | 99
O=C(Nc1cccc(Nc2nccc(Nc3cccc(C(F)(F)F)c3)n2)c1)C1CC1 | 115
c1ccc(-c2n[nH]cc2-c2ccnc3ccccc23)nc1 | 101
O=c1cc(-c2cccc3c2Sc2ccccc2S3)oc(N2CCOCC2)c1 | 100
O=Nc1c(-c2c(O)[nH]c3ccccc23)[nH]c2ccccc12 | 101
Nc1n[nH]c2nnc(-c3c(-c4ccccc4)nn4ccccc34)cc12 | 102
CC(=O)O/N=C1\C(=C2\C(=O)Nc3cc(Br)ccc32)Nc2ccccc21 | 87
